# Data from ChEMBL document CHEMBL3988442, “University of Dundee, Small-Polar-MMV Screening Library” (2021).
# The campaign covered roughly 53,000 compounds. About 900 (1.7%) showed an effect of 50% or more. Many of the other results were omitted from the sample, so strong results are more common in it than they were.
# System: Mycobacterium tuberculosis
# Assay: Cornell - Phenotypic assay to identify agents that inhibit growth of Mycobacterium tuberculosis
# Assay type: functional
# Design: scale not given: direction of the effect not stated beside the values
# Settings: 10 mM as filed; unlikely as a test dose
row,Compound,Percent Effect
1,Cc1cnc(-c2nc(O)c3c(n2)CN(C(=O)C2CCOC2)CC3)cn1 (stereo not given),13.55%
2,Cc1cc(=O)[nH]c(-n2nc(C3CC3)cc2N)n1,39.12%
3,CCN(C)S(=O)(=O)N(CC)Cc1ccc2c(c1)OCO2,26.78%
4,CC(=O)N1CCC[C@@H](NCc2ccc(F)cc2)[C@@H]1c1ccc(C)s1,1.669%
5,COCCN1CCN(Cc2nc(-c3ccoc3)no2)CC1,-27.89%
6,CCCn1c(C)c(CC(=O)NCC(C)O)c2c1CC(C)(C)CC2=O (stereo not given),21.56%
7,CCOC(=O)[C@@H]1[C@@H](O)C(=O)N(C)C12CCN(C(=O)OC)CC2,-16.14%
8,CCNC(=O)[C@H]1CN(Cc2ccccc2)C[C@@H]1C(=O)c1ccccc1,41.32%
9,Cc1ncc2c(n1)C1(CCN(C(=O)C(C)C)CC1)OCC2.Cl,54.97%
10,CS(=O)(=O)NCC1Cc2ccccc2O1 (stereo not given),-12.85%
11,CCOC(=O)[C@H]1CNC[C@H]1C(=O)OCC.Cl,36.02%
12,Cc1cc(C)cc(CN2CCN(C(=O)CCc3n[nH]c(C)n3)CC2=O)c1,-36%
13,CC(C)(C)NC(=O)N1CCCn2nc(C(=O)Nc3ccccc3)cc2C1,16.42%
14,COc1cccc2c1OCC(CNc1ccc(C)nn1)C2 (stereo not given),22.84%
15,O=C(Nc1ccccn1)C1CCN(C(=O)COc2ccccc2F)C1 (stereo not given),-42.88%
16,O=C(NC[C@]12COC[C@H]1CN(CC1CCOCC1)C2)c1ccccc1.O=C(O)C(F)(F)F,14.72%
17,Cc1nc(N2CCOCC2)nc2c1CCN(Cc1cccnc1)CC2.O=C(O)C(F)(F)F,26.93%
18,CN(Cc1cccnc1)[C@@H]1CN(c2ncc(F)cn2)[C@@H]2CCCO[C@H]12,19.63%
19,CO[C@H]1CCN(c2nnc(C)s2)C[C@@H]1Cc1ccccc1.O=C(O)C(F)(F)F,35.25%
20,OCc1csc(N2C[C@@H](CN3CCCCCC3)[C@@H](CO)C2)n1,-1.997%
21,CN(C)S(=O)(=O)c1ccc(-c2nc(C#N)c(NC(C)(C)C)o2)o1.Cl,104.3%
22,CCN(C)C(=O)c1cc(-c2ccn(C(C)C)n2)n2ccccc12,68.36%

row,Compound,Percent Effect
1,Cc1noc(C)c1-c1cccc(C2CN(S(=O)(=O)N(C)C)CCO2)n1 (stereo not given),37.24%
2,Cc1ncccc1CNCC1CCN(CC(C)O)CC1 (stereo not given),-13.7%
3,O=C(Nc1cnc(Oc2ccccc2)nc1)C1CC1,23.36%
4,COC(=O)c1cccn1C1CCN(C(=O)c2ccc(C)[nH]c2=O)CC1,-31.25%
5,Cc1nc(C)c(C(=O)N2CCc3cc(F)ccc3C2C)o1 (stereo not given),-6.74%
6,COc1cccc(/C=C/CCN2CCCN(C(C)=O)CC2)c1,68.14%
7,O=C(O)C(F)(F)F.O=C(O)C(F)(F)F.O=C(O)C(F)(F)F.c1cc(CNCC2OCCc3cn(CC4CCOCC4)nc32)ccn1 (stereo not given),-7.498%
8,CN(Cc1ccncn1)c1nccc(CCC(F)(F)F)n1,-20.7%
9,O=C(Nc1ccc(OCc2cccc(F)c2)c(F)c1)C1COCCO1 (stereo not given),18.87%
10,Cc1ncc2c(n1)CCCC2NC(=O)c1ccc(Cn2cccn2)cc1 (stereo not given),-3.537%
11,Cc1noc(C(C)NC(=O)[C@@H](C)NC(=O)OC(C)(C)C)n1 (stereo not given in full),27%
12,CC(C)(CC(=O)Nc1cccc(Oc2ccccn2)c1)C(=O)O,-19.67%
13,COc1ccc2c(c1)C1(CCN(Cc3nccs3)CC1)N(C)CC2.O=C(O)C(F)(F)F.O=C(O)C(F)(F)F,-9.444%
14,Cc1ccc(CNCc2cccc(NC(=O)CCN3CCOCC3)c2)s1,14.02%
15,Cc1nn(CC(C)C)c(N(C)C)c1CNCc1ccccc1CO,17.46%
16,CCCOc1ccc(Cl)cc1CNc1ncnc2oc(C)nc12,65.32%
17,Clc1ccccc1-c1nc(CNC2CCc3ncnn3C2)co1 (stereo not given),-41.84%
18,CCc1csc(CNc2nc3c(s2)c(C)nn3C)n1,-15.98%
19,CCN1C(=O)CC[C@@H]2N(C(=O)CCn3nccc3C)CCCC[C@@]21C,10.33%
20,Cc1nc(-c2cc(C(=O)O)co2)cs1,58.57%
21,Cc1cc(NCCSc2nccn2C)n2nc(C)c(C)c2n1,27.83%
22,Cc1cnc(N2CCC3(CC(=O)N(Cc4csc(C)n4)C3)C2)nc1.O=C(O)C(F)(F)F (stereo not given),10.64%

row,Compound,Percent Effect
1,CCc1c(O)n(C(C)CC)c(SCC(=O)c2ccccc2)nc1=O (stereo not given),28.35%
2,COCC1CCCN(C(=O)c2ccc(NC(=O)CC(C)C)c(C)c2)C1 (stereo not given),-1.652%
3,CCN(C(=O)Cc1ccc(NCc2nccn2C)cc1)c1ccccc1,9.386%
4,Cl.O=C(CCn1c(C(F)(F)F)cc2cccnc21)N1CCCC1,-14.31%
5,CCn1cncc1CNc1ccc(-c2nc(CC(C)C)no2)cn1,11.21%
6,Cc1nc(CN2CCCC(NCc3sccc3C)C2)no1 (stereo not given),-19.65%
7,NC(=O)c1ccc(NC(=O)N2CCN(c3cccs3)CC2)c(F)c1,54.78%
8,Cc1nn(C)c2c(=O)n(CC(=O)NCc3ccc(N(C)C)cc3)ccc12,96.11%
9,COc1ncc(CN2C[C@@H]3CC[C@@](O)(c4ccc(C)cn4)[C@@H]3C2)cn1.O=C(O)CC(O)(CC(=O)O)C(=O)O,-1.54%
10,COc1nsc2nc(C3CCCN3c3ncccn3)ccc12 (stereo not given),56.9%
11,Cc1cnn(CC2CN(c3cnc4ccccc4n3)CCO2)c1 (stereo not given),106.1%
12,CN(C)[C@H]1CCCCN(C(=O)c2cccc(N3CCS(=O)(=O)CC3)c2)C1,-27.17%
13,Cc1ccc(N2C[C@H]3CCN(Cc4ccncc4)C[C@H]3C2)nn1.O=C(O)C(F)(F)F,-19.26%
14,O=C(NCCc1ccccc1)NCC(O)c1cccs1 (stereo not given),16.84%
15,Cc1nc(C)n(CC2CCCN(CCC(=O)Nc3cc(C)on3)C2)n1 (stereo not given),-4.464%
16,CCOCC1CN(C(=O)Cc2ccccn2)Cc2cn(C)nc21 (stereo not given),-4.26%
17,Cc1ccc(CN(CC(=O)NCC2CCOC2)c2ccc(F)cc2)o1 (stereo not given),104.7%
18,COc1cccc(NC(=O)N2CC[C@@H]3CN(C)S(=O)(=O)[C@@H]3CC2)c1,-43.46%
19,COCCCN(C)c1nc(-c2ccncc2)nc2c1CCN(C(C)=O)C2,-26.88%
20,CCOc1cccc2c1OCC(C(=O)NS(=O)(=O)c1c(C)noc1C)=C2,106%
21,CCOC(=O)c1cc(C(C)(O)CCC=C(C)C)on1 (stereo not given),106.6%
